The sample as a whole holds a higher share of hits than the screen did.
Pf Dd2 inh: qHTS Primary assay for Inhibitors of Plasmodium falciparum Dd2 growth in vitro; P. falciparum Dd2 growth, SYBR Green, 72 h; Potency, µM (titrated, usually from 28.9 µM), without a hit: top-dose activity, negative = inhibition, most hits filed as inhibitors; 4.3% of 120,000 active; AID 1347417, 2020; active means well fitted inhibition curve with a large enough effect;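 further: plate controls were DMSO vehicle for no effect and reference drug for full effect; nearly all actives have a fitted effect of over 65% in size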
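Readout: SYBR Green fluorescence, 485 nm excitation, 535 nm emission, after ~16 h lysis at 37C. Before that, Dd2-infected red cells (2.5% hematocrit) grew 72 h with compound, 29 uM top final concentration.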
* hit, by the source's call; i = inactive; [ ] = dose if it differs, or a comment. Potency means the concentration at half of the fitted maximal effect.

SMILES	Pf Dd2 inh
COc1ccc(-c2noc(N3CCN(c4ccc(C)cc4)C(C)C3)n2)cc1OC (stereo not drawn)	1.6µM*
O=C(Cc1ccccc1)N1CCC2(Cc3ccccc3NC2=O)C1 (stereo not drawn)	i
COc1ccc(CN2C[C@@H]3C(=O)N(CCN4CCc5ccccc5C4)C(=O)[C@@H]3C2)cc1	-22%
O=[S+]1([O-])NCC2(CCN(Cc3ccsc3)CC2)Nc2ccccc21	-23%
COc1cc(F)ccc1-c1cc(C(=O)NCc2c(C)cc(C)[nH]c2=O)c2c(c1)N(C(C)C)CCO2	-27%
Cc1ccc(-c2ncc(C(=O)Nc3cc(F)ccc3F)c(-c3ccncc3)n2)cc1	-16%
CC(C)CC(O)C(=O)N1CCC(n2nccc2NC(=O)c2ccccc2)CC1 (stereo not drawn)	-2%
Cc1cc2c(cc1C)NC(CC(=O)Nc1cccc(C)c1C)C(=O)N2 (stereo not drawn)	3.2µM*
Cc1cccc(NC(=O)N2CCC(CN3CCC(C)CC3)CC2)c1C	-11%
CN(C)c1cccc(C(=O)N2CCC(n3cc(-c4nc(C5CC5)no4)nn3)C2)c1 (stereo not drawn)	i
CC(=O)c1ccc(C(=O)N(Cc2cccnc2)c2nc3c(Cl)cccc3s2)cc1	-22%
CCOC(=O)CCNC(=O)N1CCc2c(nc(-c3ccc(F)cc3)[nH]c2=O)C1	-21%
COc1ccccc1CCNC(=O)C1CCN(c2nnc(-n3cccc3CNc3ccc(C)cc3)s2)CC1	-10%
Cc1ccn(CCCNc2cc(C(C)C)ncn2)n1	-1%
COc1ccc(-c2cc(C(F)(F)F)nc(SCCC(=O)Nc3cc(C)ccc3O)n2)cc1	1µM*
COc1ccc(CCNC(=O)c2c(C)noc2-c2ccc(OC(F)(F)F)cc2)cc1OC	i
CC(=O)N1CCc2cc(S(=O)(=O)CCC(=O)N3CCC(Cc4nncn4CC4CC4)CC3)ccc21	-16%
COc1ccc(S(=O)(=O)N[C@H](C)c2onc(-c3ccc(F)cc3)c2C(=O)O)cc1	-16%[44.1 µM]
Cc1ccc(N2CCN(S(=O)(=O)c3ccc(Cl)c4ccccc34)CC2)c(C)c1	17%
C[C@@H]1CN(C(=O)c2nc3sccn3c2CN(C)Cc2ccc3nonc3c2)C[C@H](C)O1	-11%
O=C(CC1CCN(C(=O)c2cc(F)ccc2F)C1)NC1CC1 (stereo not drawn)	28%
CC1=Nc2cc(C(=O)NC3CCC(C)CC3)ccc2Sc2c(C)ccc(C)c21 (stereo not drawn)	11µM*
CCC(=O)N1CCC2(CC1)CC(N(Cc1ccccc1)C1CC1)CCO2 (stereo not drawn)	-20%
Cc1cccc(S(=O)(=O)c2cn(C)c3cc(N4CCCCCC4)c(F)cc3c2=O)c1	i
O=C1Cc2c(-c3ccsc3)n[nH]c2CN1Cc1ccccc1	5.6µM*
SMILES	Pf Dd2 inh
Cc1cccc(N2Cc3c(ncnc3N3CCN(Cc4ccccc4)CC3)N(C)CC2=O)c1	i
COc1ccc(C(=O)N2CCN(C(=O)c3nnn4c3COC(c3ccccc3)C4)CC2)cc1F (stereo not drawn)	-7%
CCN1CCN(CC(O)COc2cccc(CNCCc3cccc(C)n3)c2)CC1 (stereo not drawn)	i
Cc1cc(C(=O)N2CCC(c3nnc(Cn4ccnc4)n3C)CC2)cs1	0%
CN(CC1CCOC1)C(=O)Nc1ccccc1C(F)(F)F (stereo not drawn)	19%[5.79 µM]
COc1ccc(C2=NS(=O)(=O)N(C)C(C(=O)Nc3cc(C)ccc3O)=C2)cc1OC	-6%
Cc1ccc(-c2nc3c(c(SCC(=O)Nc4ccccc4Cl)n2)Cc2c(CO)cnc(C)c2O3)cc1	19%
CCNC(=O)N[C@H]1C[C@@H](Cc2cc(CN3CCCCC3)on2)C1(C)C	-23%[44.1 µM]
Cc1ccc(-c2nc3cnccn3c2NCCC(=O)O)cc1	10%
COc1ccc(CNC(=O)c2cc(-c3ccc(Br)s3)nc3ccccc23)cc1	232%[5.79 µM]
CC(=O)N1CCc2nn(CC(=O)Nc3cc(F)cc(F)c3)c(=O)cc2C1	7%
CC(CCn1cccn1)NC(=O)c1ccc(OC2CCN(C(=O)C3CC3)CC2)cc1 (stereo not drawn)	-2%
O=C(O)C[C@@H]1CCN(C(=O)Cc2ccccc2)C[C@@H]1CCN1CCN(c2ccccn2)CC1	-21%
Cc1ccc(C2Cn3nnc(C(=O)N4CCC(C(=O)NCC(C)c5ccccc5)CC4)c3CO2)cc1 (stereo not drawn)	-8%
Cn1cc(-c2ccncc2)cc1C(=O)NC1CCN(Cc2ccccc2)CC1	5µM*
Cn1ccnc1CN[C@@H]1C[C@H](CO)[C@@H](O)[C@H]1O	15%[44.1 µM]
Cc1nc(CC(=O)N2CCCC(C(=O)NCCCO)C2)cs1 (stereo not drawn)	-2%
COc1ccc(OCC(=O)NCC(c2ccc(OC)cc2)N2CCCCC2)cc1 (stereo not drawn)	8.9µM*
Cc1cnc(CC2CCN(C(=O)C3CC3)C2)n1C(C)C (stereo not drawn)	8%
CC(=O)N1CCc2cc(Br)cc(S(=O)(=O)N3CCN(c4cccc(C(F)(F)F)c4)CC3)c21	10µM*
CN(C)CCN1CC2(CCCN(C(=O)CN(C)c3ccccc3)C2)CCC1=O (stereo not drawn)	-2%
CCOc1ccccc1CN1CCC([C@@H]2CNC[C@H]2CO)CC1	37%
CCc1cccc(C)c1NC(=O)C1CCCN1S(=O)(=O)c1cccc2nsnc12 (stereo not drawn)	5µM*
CCOc1ccc(C2c3cc(OCC)c(OCC)cc3CC(=O)N2c2ccc(C(=O)O)cc2)cc1OCC (stereo not drawn)	61%
O=C(Cn1nc(-c2ccc(Cl)cc2)c2ccccc2c1=O)Nc1cccc(Br)c1	-8%
SMILES	Pf Dd2 inh
Cc1ccn2c(Nc3ccc(C(C)C)cc3)c(-c3cccnc3)nc2c1	11µM*
Cc1ncsc1CN1CCCC(C(=O)NCc2ccccc2)CCNC(=O)CC1 (stereo not drawn)	-11%
COc1ccccc1OCCNC(=O)C1CC(=O)N(c2n[nH]c3cccc(F)c23)C1 (stereo not drawn)	1%
CCCNC(=O)N1CCC(O)(c2csc(CN3CCc4ccccc4C3)n2)CC1	i
CC(C)CCNC(=O)N1CCC(OC2CCN(S(C)(=O)=O)CC2)CC1	i
CN1CCN(C(=O)c2ccc3c(c2)N(Cc2c(F)cccc2Cl)C(=O)c2ccccc2S3)CC1	0.2µM*
CN[C@@H](CO)C(=O)NCc1nc(-c2ccc(C)cc2)c(-c2ccccn2)[nH]1	-20%
COc1ccc(-n2nc(C(=O)N3CCCCC3C)c3c4ccccc4n(C)c3c2=O)cc1Cl (stereo not drawn)	23%
Cc1cc(C)c2oc(-c3cccc(NC(=O)c4ccc(Br)o4)c3)nc2c1	41%
Cn1cc(-c2cc3c(ccn3Cc3ccncc3)c(N3CCOCC3)n2)cn1	39%[44.1 µM]
Cc1nnnn1-c1cccc(C(=O)N2CCCC(O)(CN(C)C)CC2)c1 (stereo not drawn)	4%
COc1cc(C2C(C(=O)OCC(C)C)=C(C)N=C3SCCC(=O)N32)ccc1OCc1ccccc1 (stereo not drawn)	-1%
COc1cccc(NC(=O)c2cnn(-c3ccccc3)c2-n2cccc2)c1	-27%
Cc1noc(C)c1CN1CCc2nc(C(=O)Nc3cccc(C(F)(F)F)c3)oc2CC1	13µM*
O=C1CCCN1Cc1nc(-c2ccc(F)c(Cl)c2)no1	-14%
CC(C)NC(=O)N1Cc2ccccc2OC2(CCN(C(=O)CCC(=O)O)CC2)C1	83%
CCC(C)NC(=O)Cn1nc2n(c1=O)CCCCC2 (stereo not drawn)	85%
CCCc1nc(-c2nc(C3CCOC3)no2)cs1 (stereo not drawn)	-9%

Bioassay records deposited in PubChem BioAssay by National Center for Advancing Translational Sciences (NCATS).
